# Data reported in PubChem BioAssay.
# Calls of active or inactive are those of the source. Unless noted, the rule behind the calls is not given here.
# Legend:
# [1] = tested on: Wnt5a (protein binding on small-molecule microarray); test: small molecules binding Wnt5a protein – biophysical, small-molecule microarray, 635/667 nm fluorescence, primary screen (AID 1142); details: 635 nm fluorescence, higher = more signal;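 note: fluorescence read at 667 nm with signal to noise per printed feature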
# [2] = ATP-based viability of Huh7 replicon cells – cell-based, CellTiter-Glo luminescence, basal, 48 h, cytotoxicity control for HCV replication inhibitor project, primary screen (AID 1143); details: higher = more signal, called active from +8 up or from −8 down;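 note: Huh7 hepatoma cells carrying a hepatitis C replication reporter with no stimulus; test concentration not given here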
# [3] = Pseudomonas biofilm growth suppression – PAO1 strain, BacTiter-Glo luminescence, LB-PBS, primary screen (AID 1144); details: P. aeruginosa PAO1 biofilm, 12 h, higher = more signal
# [4] = basal CRE-LacZ reporter activity in PC12 – cell-based, unstimulated, primary screen (AID 1145); details: no forskolin, luminescence, 4.5 h, higher = more signal, called active from +8 up or from −8 down
# [5] = forskolin-driven CRE-LacZ activity in PC12 – cell-based, CRE-LacZ reporter, forskolin-stimulated, primary screen (AID 1146); details: luminescence, 4.5 h, higher = more signal, called active from +8 up or from −8 down;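 note: PC12 cells with 6xCRE LacZ reporter stimulated by forskolin 10 µM; beta-galactosidase reporter signal reflecting CREB driven transcription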
# [6] = target: Streptavidin (Streptomyces avidinii) (UniProt P22629); test: compounds binding control protein streptavidin – biophysical, small-molecule microarray, 635/667 nm fluorescence, artefact control for SMM compound annotation, primary screen (AID 1147); details: higher = more signal;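 note: signal reflects streptavidin binding to arrayed compounds as a control protein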
# Sequence of Streptavidin (Streptomyces avidinii) (P22629 whole entry, looked up): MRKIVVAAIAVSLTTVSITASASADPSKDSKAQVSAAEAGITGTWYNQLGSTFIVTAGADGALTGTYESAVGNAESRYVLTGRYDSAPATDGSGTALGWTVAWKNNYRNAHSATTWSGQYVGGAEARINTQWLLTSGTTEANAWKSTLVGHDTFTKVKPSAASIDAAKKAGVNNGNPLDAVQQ
# [7] = probe aInhba binding on compound microarray – biochemical, small-molecule microarray, 635/667 nm fluorescence, primary screen (AID 1148); details: higher = more signal;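 note: score merges 667nm spot fluorescence with signal-to-noise for antibody binding to printed compounds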
# Torsin-1A (Homo sapiens) [8] = target: Torsin-1A (Homo sapiens) (UniProt O14656); test: TOR1A wild-type binding on microarray – cell lysate, small-molecule microarray, lysate, 635/667 nm, primary screen (AID 1149); details: COS7 hTOR1A-WT lysate, 635 nm fluorescence, higher = more signal
# Sequence of Torsin-1A (Homo sapiens) (O14656 whole entry, looked up): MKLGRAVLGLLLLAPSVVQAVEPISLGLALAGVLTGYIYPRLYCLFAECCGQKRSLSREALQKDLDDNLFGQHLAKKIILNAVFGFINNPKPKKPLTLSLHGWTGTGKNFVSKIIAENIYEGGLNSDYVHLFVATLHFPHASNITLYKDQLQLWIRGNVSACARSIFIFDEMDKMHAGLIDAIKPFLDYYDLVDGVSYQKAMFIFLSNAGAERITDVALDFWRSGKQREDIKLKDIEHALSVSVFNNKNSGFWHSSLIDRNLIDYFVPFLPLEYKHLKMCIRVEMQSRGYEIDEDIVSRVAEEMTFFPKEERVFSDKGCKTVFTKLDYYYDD
# Torsin-1A (Homo sapiens) [9] = target: Torsin-1A (Homo sapiens) (UniProt O14656); test: torsin A mutant lysate binding on microarrays – cell lysate, small-molecule microarray, COS7 lysate, 635/667 nm fluorescence, primary screen (AID 1150); details: COS7 hTOR1A mutant lysate, 635 nm fluorescence, higher = more signal;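 note: score pools 667 nm emission and signal to noise measuring lysate protein binding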
# [10] = tested on: Sonic hedgehog protein (Shh); test: Sonic hedgehog microarray binding compounds – biochemical, small-molecule microarray, 635/667 nm fluorescence, primary screen (AID 1151); details: 635 nm fluorescence, higher = more signal;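 note: Shh protein binding to compounds spotted on small-molecule microarray slides; score combines spot fluorescence intensity with signal-to-noise across triplicate slides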
# [11] = optical density shifts of acrAB sulA E. coli – strain DRC41, OD650, 48 h, E. coli filamentation inducer project, primary screen (AID 1152); details: higher = more signal, called active from +8 up or from −8 down;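 note: E. coli MC1000 strain DRC41 lacking acrAB efflux pump and sulA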
# [12] = probe aLefty1 binding on compound microarray – biochemical, small-molecule microarray, 635/667 nm fluorescence, primary screen (AID 1153); details: higher = more signal;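 note: score merges spot fluorescence with signal-to-noise ratio from the scanned slide images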
# [13] = plasmodial surface anion channel blockers, osmotic lysis – cell-based, P. falciparum Indochina, OD700, 1 h, primary screen (AID 1154); details: P. falciparum Indochina infected RBC osmotic lysis, higher = more signal, called active from +8 up or from −8 down
# [14] = plasmodial surface anion channel blockers, osmotic lysis – cell-based, P. falciparum Indochina, OD700, 2 h, primary screen (AID 1155);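 note: lysis reports solute entry through the parasite surface anion channel PSAC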; details: P. falciparum Indochina infected erythrocytes, higher = more signal, called active from +8 up or from −8 down
# [15] = changes in parasitized red cell lysis, either direction – P. falciparum Indochina, OD700, 3 h, PSAC antagonist project, primary screen (AID 1156); details: P. falciparum-infected erythrocytes, osmotic lysis, higher = more signal, called active from +8 up or from −8 down
# [16] = plasmodial surface anion channel blockers, osmotic lysis – cell-based, P. falciparum Indochina, OD700, 18 h, primary screen (AID 1157); details: P. falciparum Indochina infected erythrocytes, osmotic lysis OD700, 18 h; higher = more signal, called active from +8 up or from −8 down
# [17] = S6 kinase pathway phospho-S6 level changes – cell-based, A549, cytoblot, luminescence, serum-stimulated, primary screen (AID 1158); details: 5 h, higher = more signal;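 note: serum-stimulated A549 lung adenocarcinoma cells; signal is phosphorylated S6 detected by cytoblot immunostaining with HRP secondary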
# [18] = target: NADPH oxidase 2 (Homo sapiens) (UniProt P04839); test: compounds shifting NOX2 Amplex Red fluorescence – cell-based, HEK293-NOX2, PMA-stimulated, NOX inhibitor project, primary screen (AID 1159); details: 45 min, higher = more signal, called active from +8 up or from −8 down; note: test concentration not given here
# Sequence of NADPH oxidase 2 (Homo sapiens) (P04839 whole entry, looked up): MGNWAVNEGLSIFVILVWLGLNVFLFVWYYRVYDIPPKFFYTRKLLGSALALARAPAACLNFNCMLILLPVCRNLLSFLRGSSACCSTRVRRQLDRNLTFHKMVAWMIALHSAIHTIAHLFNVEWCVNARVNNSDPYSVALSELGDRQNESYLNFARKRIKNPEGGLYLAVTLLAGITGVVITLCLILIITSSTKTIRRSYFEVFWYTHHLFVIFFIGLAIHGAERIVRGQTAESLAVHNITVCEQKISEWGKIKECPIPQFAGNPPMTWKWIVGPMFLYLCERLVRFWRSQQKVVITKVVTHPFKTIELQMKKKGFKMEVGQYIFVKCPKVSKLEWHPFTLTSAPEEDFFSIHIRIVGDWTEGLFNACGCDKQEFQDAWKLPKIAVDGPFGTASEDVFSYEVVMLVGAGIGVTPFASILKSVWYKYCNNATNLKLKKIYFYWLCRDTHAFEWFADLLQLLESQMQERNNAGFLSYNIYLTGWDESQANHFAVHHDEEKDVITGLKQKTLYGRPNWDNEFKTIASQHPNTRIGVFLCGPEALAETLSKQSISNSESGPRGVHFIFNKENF
# [19] = target: NADPH oxidase 4 (Homo sapiens) (UniProt Q9NPH5); test: compounds shifting NOX4 Amplex Red fluorescence – cell-based, HEK293-NOX4, tetracycline-induced, NOX inhibitor project, primary screen (AID 1160); details: HEK293-NOX4, Amplex Red H2O2 fluorescence, 45 min; higher = more signal, called active from +8 up or from −8 down
# Sequence of NADPH oxidase 4 (Homo sapiens) (Q9NPH5 whole entry, looked up): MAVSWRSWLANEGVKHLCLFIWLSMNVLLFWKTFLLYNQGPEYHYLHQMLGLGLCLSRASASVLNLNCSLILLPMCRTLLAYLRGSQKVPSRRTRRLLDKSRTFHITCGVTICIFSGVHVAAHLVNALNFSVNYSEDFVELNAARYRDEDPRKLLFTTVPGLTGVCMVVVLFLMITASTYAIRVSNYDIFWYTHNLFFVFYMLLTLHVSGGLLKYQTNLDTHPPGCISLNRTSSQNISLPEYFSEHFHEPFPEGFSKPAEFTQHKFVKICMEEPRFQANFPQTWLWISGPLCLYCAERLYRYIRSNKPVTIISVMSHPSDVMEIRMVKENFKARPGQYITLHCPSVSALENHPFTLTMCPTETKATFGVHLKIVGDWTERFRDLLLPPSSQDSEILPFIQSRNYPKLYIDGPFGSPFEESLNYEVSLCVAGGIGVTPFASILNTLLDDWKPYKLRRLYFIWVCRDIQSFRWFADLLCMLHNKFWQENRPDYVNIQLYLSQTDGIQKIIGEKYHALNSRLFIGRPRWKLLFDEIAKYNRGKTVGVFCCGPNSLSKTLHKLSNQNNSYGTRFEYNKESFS
# [20] = target: NADPH oxidase 5 (Homo sapiens) (UniProt Q96PH1); test: compounds shifting NOX5 Amplex Red fluorescence – cell-based, HEK293-NOX5, NOX inhibitor project, primary screen (AID 1161); details: HEK293-NOX5, ionomycin, 45 min, higher = more signal
# Sequence of NADPH oxidase 5 (Homo sapiens) (Q96PH1 whole entry, looked up): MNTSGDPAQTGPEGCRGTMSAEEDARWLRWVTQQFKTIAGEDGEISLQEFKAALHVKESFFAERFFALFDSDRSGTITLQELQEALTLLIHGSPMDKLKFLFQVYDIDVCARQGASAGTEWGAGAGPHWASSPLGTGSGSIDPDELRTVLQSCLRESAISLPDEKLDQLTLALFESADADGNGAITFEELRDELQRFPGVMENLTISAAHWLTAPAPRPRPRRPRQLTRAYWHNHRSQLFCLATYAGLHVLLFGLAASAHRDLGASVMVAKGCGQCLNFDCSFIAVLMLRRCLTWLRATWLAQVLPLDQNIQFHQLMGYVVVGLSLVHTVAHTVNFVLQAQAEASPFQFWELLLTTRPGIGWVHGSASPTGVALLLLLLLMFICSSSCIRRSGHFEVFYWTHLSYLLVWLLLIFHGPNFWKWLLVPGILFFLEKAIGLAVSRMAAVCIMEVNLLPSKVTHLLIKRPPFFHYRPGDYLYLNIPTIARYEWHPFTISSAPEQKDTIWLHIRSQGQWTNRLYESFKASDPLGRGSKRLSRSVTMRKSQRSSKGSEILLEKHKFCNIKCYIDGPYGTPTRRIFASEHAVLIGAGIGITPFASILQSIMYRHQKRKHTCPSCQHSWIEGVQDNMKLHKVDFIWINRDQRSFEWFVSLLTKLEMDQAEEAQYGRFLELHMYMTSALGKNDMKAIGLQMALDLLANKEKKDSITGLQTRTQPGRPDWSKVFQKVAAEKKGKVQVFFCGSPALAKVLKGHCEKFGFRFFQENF
SMILES,composite z-score [1],z-score [2],z-score [3],z-score [4],z-score [5],composite z-score [6],composite z-score [7],composite z-score (Torsin-1A (Homo sapiens) [8]),composite z-score (Torsin-1A (Homo sapiens) [9]),composite z-score [10],z-score [11],composite z-score [12],z-score [13],z-score [14],z-score [15],z-score [16],z-score [17],z-score [18],z-score [19],z-score [20]
[N-]=[N+]=NCc1ccccc1[C@H]1OC(c2ccc(OCCCO)cc2)=N[C@@]1(CCS(=O)(=O)c1ccccc1)C(=O)NCC(O)CO (stereo not given in full),0.914,-0.119 (inactive),-1.53 (inactive),1.99 (inactive),-0.75 (inactive),1.2,0.257,0.662,1.41,-0.276,-0.0559 (inactive),0.675,27.1 (active),21.1 (active),2.23 (inactive),2.78 (inactive),0.123,1.47 (inactive),1.1 (inactive),1.64
COc1ccc([Si](C)(C)[C@H]2[C@H](CCn3cc([C@H](O)c4ccccc4)nn3)O[C@@]3(C(=O)N(Cc4ccc(N5C(=O)c6cccc7cccc5c67)cc4)c4ccccc43)[C@@H]2C)cc1,-0.21,-2.02 (inactive),-1.05 (inactive),1.02 (inactive),-0.715 (inactive),0.618,-0.0791,-0.734,-0.35,0.232,0.0759 (inactive),0.0091,1.97 (inactive),0.485 (inactive),0.0591 (inactive),0.646 (inactive),0.243,0.892 (inactive),0.925 (inactive),2.01
Cc1cc(C)c(C(O)C2C=CC3C(=O)NC(=O)C3N2Nc2ccc(Cl)cc2Cl)c(C)c1 (stereo not given),0.0976,-0.943 (inactive),-0.882 (inactive),-0.329 (inactive),-0.496 (inactive),1.64,0.249,0.148,0.697,-0.684,-2.38 (inactive),0.479,3.38 (inactive),1.18 (inactive),-1.55 (inactive),0.876 (inactive),-0.919,0.614 (inactive),-4.94 (inactive),-1.3
COC(=O)[C@@]1(Cc2ccccc2)[C@@H]2C(=CC(=O)[C@H]2CC(=O)C(=O)N(C)C)CN1C(=O)c1ccccc1,0.117,-2.86 (inactive),0.421 (inactive),0.0075 (inactive),0.087 (inactive),-0.0043,0.308,0.2,0.239,-0.2,0.174 (inactive),0.0093,4.6 (inactive),0.329 (inactive),0.864 (inactive),0.664 (inactive),-0.52,-0.0425 (inactive),0.705 (inactive),0.16
C=C(C(=O)CC[C@@H](OC(C)=O)c1ccc(CO)o1)C(C)C,0.911,1.18 (inactive),-0.947 (inactive),0.275 (inactive),2.17 (inactive),0.0155,-0.0427,-0.427,-0.0059,1.91,-0.167 (inactive),-0.007,1.21 (inactive),0.0112 (inactive),0.493 (inactive),-0.0113 (inactive),-0.0282,-0.354 (inactive),0.261 (inactive),0.483
CCOC(=O)C1=CC[C@@H](c2cccc(Cl)c2)N(S(=O)(=O)c2ccc(C)cc2)C1,-0.159,-5.08 (inactive),-0.06 (inactive),-0.574 (inactive),0.132 (inactive),0.449,0.0173,0.176,0.193,-0.327,0.065 (inactive),0.0166,2.31 (inactive),-0.389 (inactive),-0.423 (inactive),-1.89 (inactive),1.02,0.201 (inactive),-0.927 (inactive),-0.736
O=C1C[C@@](C(=O)NCCN2CCOCC2)(c2ccc([N+](=O)[O-])cc2)[C@@H](c2ccc(CO)cc2I)N1C1CCCCC1,0.642,-4.95 (inactive),-1.36 (inactive),0.0279 (inactive),-1.11 (inactive),-0.0491,-0.0468,-0.308,0.896,1.92,0.82 (inactive),0.0688,15.3 (active),1.59 (inactive),2.94 (inactive),-0.168 (inactive),0.452,2.1 (inactive),-1.09 (inactive),-1.5
CN1C(=O)C2C=CC(C(O)c3ccc(F)cc3)N(Nc3ccccc3)C2C1=O (stereo not given),-0.126,0.457 (inactive),-0.293 (inactive),0.0535 (inactive),0.754 (inactive),0.473,0.203,-0.319,0.363,0.137,-1.69 (inactive),0.0711,1.24 (inactive),1.05 (inactive),1.45 (inactive),0.582 (inactive),-0.85,-1.41 (inactive),-3.79 (inactive),-3.17
CCOC(=O)C[C@H]1[C@H](OC(=O)c2ccccc2-c2ccccc2)[C@@H](NC(=O)C2CCCCC2)c2cc(OCCCO)ccc2N1C(=O)Cc1ccc(OC)cc1,0.0136,-0.226 (inactive),0.642 (inactive),4.65 (inactive),0.899 (inactive),0.0611,-0.0736,-0.0183,0.307,-0.0275,-1.13 (inactive),-0.0547,1.1 (inactive),0.664 (inactive),0.125 (inactive),0.256 (inactive),-0.434,0.0588 (inactive),0.979 (inactive),0.103
